Source: PubChem BioAssay (Tox21)
Inconclusive results are not listed. Calls of active or inactive are those of the source. Unless noted, calls come from the whole dose curve; as a rule, active = well fitted curve in the direction sought with a large enough effect in the repeat runs; inconclusive = weak or mixed curves; inactive = no such curve, though single readings can be large; an effect the other way counts as inactive or inconclusive.

How the values were obtained:
[1] = qHTS assay to identify small molecule agonists of the hypoxia (HIF-1) signaling pathway - cell viability counter screen (AID 1224844; calls by dose curve; note: nearly all actives have a fitted effect of over 50% in size)
Summary of the method: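 Cytotoxicity measured by CellTiter-Glo ATP luminescence in the wells also read for beta-lactamase signal. Cells were HRE-bla ME-180 (2,000/well, 0.5% dialyzed FBS), exposed to compounds for 17 h at 37C.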

[2] = qHTS assay to identify small molecule agonists of the hypoxia (HIF-1) signaling pathway (AID 1224846; active = well fitted activation curve with a large enough effect in the signal ratio in the repeat runs, not every such curve was filed as active; the % refers to the signal ratio)
Summary of the method: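 Compounds added to ME-180 cells carrying hypoxia-response-element beta-lactamase reporter (0.5% dialyzed FBS, 5 h preplating), 17 h at 37C; agonist activity detected by CCF4-AM B/G FRET read-out.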

[3] = qHTS assay to identify small molecule agonists of H2AX - cell viability counter screen (AID 1224847; calls by dose curve; note: top concentration of the series differs between compounds; nearly all actives have a fitted effect of over 30% in size)
Summary of the method: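 Quantitative HTS viability measurement: CHO-K1 wild-type cells in serum (10% FBS) medium, short 3 hr drug exposure at 37C with 0.76% DMSO, CellTiter-Glo luminescent detection.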

[4] = qHTS assay to identify small molecule antagonists of the estrogen related receptor (ERR) signaling pathway from Tox21 library (AID 1224848); note: nearly all actives have a fitted effect of over 50% in size
Summary of the method: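 Luciferase luminescence (ONE-Glo, 30 min room temperature) was the read-out. Cells of the NTP-supplied ERR line, 2,000 per well, were given 6 h at 37 C before compound addition in DMSO and 18 h exposure at 37 C.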

[5] = qHTS assay to identify small molecule agonists of the estrogen related receptor (ERR) signaling pathway from Tox21 library (AID 1224849; calls by dose curve; note: nearly all actives have a fitted effect of over 15% in size); conditions: ERR reporter cell line, ONE-Glo luciferase, 18 h; at 92.4 µM (top of the series) unless noted
Summary of the method: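 Luminescent agonist read-out (One-Glo, 30-minute room-temperature incubation) following 18-hour compound treatment at 37 C of the ERR cell line, which had been plated 6 hours before dosing.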

[6] = qHTS RealTime-Glo MT Cell Viability Assay in HepG2 cells - 24 hour (AID 1224867); note: nearly all actives have a fitted effect of over 50% in size
Summary of the method: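 Luminescence read-out: viable HepG2 cells reduce a prosubstrate to a NanoLuc substrate, giving a signal proportional to live cell number. Reads taken at 0, 8, 16, 24, 32 and 40 h of compound exposure at 37 C.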

[7] = qHTS RealTime-Glo MT Cell Viability Assay in HEK293 cells - 32 hour (AID 1224868); note: top concentration of the series differs between compounds; nearly all actives have a fitted effect of over 50% in size
Summary of the method: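 Nonlytic real-time viability readout: viable cells convert prosubstrate to NanoLuc substrate, giving luminescence proportional to live cell number. HEK293, 600 cells/well, compound added after 5 h, continuous culture at 37 C.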

[8] = A CellTox Green Cytotoxicity Assay to monitor cytotoxicity in HEK293 cells - 0 hour (AID 1224869); note: nearly all actives have a fitted effect of over 50% in size
Summary of the method: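 Fluorescence from a DNA-binding dye excluded by viable cells was measured repeatedly in the same HEK293 wells (600 cells/well) during continuous compound exposure at 37 C. Each assay gives one read point: 0, 8, 16, 24, 32 or 40 h.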

[9] = qHTS assay to identify small molecule agonists of H2AX (AID 1224845; active = well fitted activation curve with a large enough effect in the signal ratio in the repeat runs, not every such curve was filed as active; the % refers to the signal ratio)
Summary of the method: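 Phospho-H2AX Ser139 measured by HTRF (ex 320 nm; em 665 and 620 nm) after 24 hr antibody incubation. Compounds, 15 concentrations, 0.76% DMSO, were applied to CHO-K1 cells for 3hr at 37C before lysis.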
% is set by controls: 0 for no effect and ±100 for the full control effect.

O=C(c1ccc(O)cc1)c1ccc(O)c(O)c1O
inactive: outcome [1] | outcome [2] | Potency [3] | Potency [4] | activity change, positive = activation [5] -5.51% | outcome [6] | Potency [7] | outcome [8]

COc1ccc(-c2cc(=O)c3c(O)cc(O[C@@H]4O[C@H](CO[C@@H]5O[C@@H](C)[C@H](O)[C@@H](O)[C@H]5O)[C@@H](O)[C@H](O)[C@H]4O)cc3o2)cc1O
inactive: outcome [1] | outcome [2] | Potency [3] | Potency [4] | activity change, positive = activation [5] -13.8% [at 42.5 µM] | outcome [6] | Potency [7] | outcome [8]

NC(CO)C(=O)NNCc1ccc(O)c(O)c1O (centres undefined)
inactive: outcome [1] | Potency [3] | Potency [4] | activity change, positive = activation [5] 1.5% [at 42.5 µM] | outcome [6] | Potency [7] | outcome [8]

C[C@@H](Oc1ccc(CNC(=O)c2cccnc2Oc2ccc3c(c2)OCO3)c(F)c1)C(=O)O
inactive: outcome [1] | Potency [3] | Potency [4] | activity change, positive = activation [5] 4.43% | outcome [6] | Potency [7] | outcome [8]

C=C(C)C(=O)OCC(C)(C)COC(=O)C(=C)C
inactive: outcome [1] | outcome [9] | outcome [2] | Potency [3] | Potency [4] | activity change, positive = activation [5] 0.866% | outcome [6] | Potency [7] | outcome [8]

CC(C)CCCCOC(=O)c1ccccc1C(=O)OCCCCC(C)C
inactive: outcome [1] | outcome [2] | Potency [3] | Potency [4] | activity change, positive = activation [5] -6.44% | outcome [6] | Potency [7] | outcome [8]

CCCOC(OCCC)OCCC
inactive: outcome [1] | outcome [9] | outcome [2] | Potency [3] | Potency [4] | activity change, positive = activation [5] 4.24% | outcome [6] | Potency [7] | outcome [8]

COc1cc(NS(=O)(=O)c2ccc(N)cc2)nc(OC)n1
inactive: outcome [1] | outcome [9] | Potency [3] | Potency [4] | outcome [6] | Potency [7] | outcome [8]

CCCCCCCCC(=O)Cl
inactive: outcome [1] | outcome [2] | Potency [3] | Potency [4] | activity change, positive = activation [5] 0.757% | outcome [6] | Potency [7] | outcome [8]

NCCS
inactive: outcome [1] | Potency [3] | Potency [4] | activity change, positive = activation [5] -2.88% [at 42.5 µM] | outcome [6] | Potency [7] | outcome [8]

C#CC(C)N(C)C(=O)Nc1ccc(Cl)cc1 (centres undefined)
inactive: outcome [1] | outcome [9] | Potency [3] | Potency [4] | activity change, positive = activation [5] 5.26% | outcome [6] | outcome [8]

CC[C@H](C)C(=O)O[C@H]1C[C@H](O)C=C2C=C[C@H](C)[C@H](CC[C@@H](O)C[C@@H](O)CC(=O)O)[C@H]21
inactive: outcome [9] | outcome [2] | Potency [3] | outcome [6] | Potency [7] | outcome [8]

Cc1cc(Cl)c(C)cc1Cl
inactive: outcome [1] | outcome [9] | outcome [2] | Potency [3] | Potency [4] | activity change, positive = activation [5] -5.35% | outcome [6] | Potency [7] | outcome [8]

CC(=O)c1ccc2c(c1)Cc1ccccc1-2
inactive: outcome [1] | outcome [9] | outcome [6] | Potency [7] | outcome [8]

CCC(C=O)CC
inactive: outcome [1] | outcome [9] | outcome [2] | Potency [3] | Potency [4] | activity change, positive = activation [5] 2.68% | outcome [6] | Potency [7] | outcome [8]

CN=C(NC#N)Nc1ccc(C2=NNC(=O)CC2C)cc1 (centres undefined)
inactive: outcome [1] | outcome [9] | outcome [2] | Potency [3] | Potency [4] | activity change, positive = activation [5] 5.55% [at 42.5 µM] | outcome [6] | Potency [7] | outcome [8]

C=CC(OCC)OCC
inactive: outcome [1] | outcome [2] | Potency [3] | outcome [6] | Potency [7] | outcome [8]

COc1ccc(S(=O)(=O)N2c3ccc(Cl)cc3[C@@](O)(c3ccccc3Cl)[C@H]2C(=O)N2CCC[C@@H]2C(N)=O)cc1OC
inactive: outcome [1] | outcome [9] | outcome [2] | Potency [3] | outcome [6] | outcome [8]

C=C(C)C(=O)OCc1ccccc1
inactive: outcome [1] | outcome [9] | outcome [2] | Potency [3] | Potency [4] | activity change, positive = activation [5] 1.9% | outcome [6] | Potency [7] | outcome [8]

CC(C)C[C@H](NC(=O)CNC(=O)[C@H](Cc1ccc(O)cc1)NC(=O)[C@H](CO)NC(=O)[C@H](Cc1c[nH]c2ccccc12)NC(=O)[C@H](Cc1cnc[nH]1)NC(=O)[C@@H]1CCC(=O)N1)C(=O)N[C@@H](CCCN=C(N)N)C(=O)N1CCC[C@H]1C(=O)NCC(N)=O (stereo in doubt)
inactive: outcome [1] | outcome [9] | outcome [2] | Potency [3] | outcome [6] | Potency [7] | outcome [8]

Nc1ccc(S(=O)(=O)Nc2ccc(Cl)nn2)cc1
inactive: outcome [1] | outcome [9] | Potency [3] | Potency [4] | activity change, positive = activation [5] 4.62% [at 42.5 µM] | outcome [6] | Potency [7] | outcome [8]

CC(C)(C)NC(N)=O
inactive: outcome [1] | outcome [9] | Potency [3] | Potency [4] | activity change, positive = activation [5] 2.65% | outcome [6] | Potency [7] | outcome [8]

FC(F)(F)c1ccccc1-n1ccnc1
inactive: outcome [1] | outcome [9] | Potency [3] | outcome [6] | Potency [7] | outcome [8]

CCC(C)(CCC(C)C)C(=O)O (centres undefined)
inactive: outcome [1] | Potency [3] | Potency [4] | activity change, positive = activation [5] -1.46% | outcome [6] | Potency [7] | outcome [8]

O=C1c2ccccc2C(=O)N1CCl
inactive: outcome [1] | outcome [9] | outcome [2] | Potency [3] | Potency [4] | activity change, positive = activation [5] 0.282% | outcome [6] | Potency [7] | outcome [8]
